# In PubChem BioAssay:
# Active and inactive are the calls of the source. Unless noted, no stated cut-off is given here; in the data, active means inhibition above about 80%; inactive means the rest.
# Legend:
# [1] = viability loss with induced miR-34 in A549 – imaging, A549 dox-inducible miR-34, nuclei and caspase counts, primary screen (AID 1347080;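 active means compounds whose cell count with miR-34 switched on is under 0.7 times the count with it off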); details: A549 miR-34 inducible, Hoechst nuclei count, 48 h
# [2] = MELAS cybrid and Rieske KO viability enhancers – cell-based, MELAS cybrids, Rieske KO mouse fibroblasts, CellTiter-Glo, primary screen (AID 1508586;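 active means mean z-score across replicates of 1.96 or higher in either the MELAS or the Rieske mutant cell line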;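 further: z relative to plate mean and SD of compound and empty wells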); details: low glucose
# [3] = growth inhibition, single agent or in combination, cell-based, chromothripsis tumors, cisplatin or BGB combos (AID 1671449); details: LFS_MB_P medulloblastoma cells;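 further: cells exposed for 96 hours; 0% = vehicle DMSO and 100% = killing by high DMSO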
# [4] = growth inhibition, single agent and combos, cell-based, chromothripsis tumors, cisplatin or BGB combos (AID 1671450); details: HDN33 neuroblastoma cells, stronger effect = higher value;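 further: cells exposed to compound for four days; 0% = vehicle DMSO and 100% = cell killing by high DMSO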
# [5] = growth inhibition, single agents and combos, ICB984, cell-based, cisplatin or BGB combos, synergistic combos for chromothripsis tumors (AID 1671451; call rule not given here;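 further: cells exposed for 96 hours before readout; 0% = vehicle DMSO and 100% = killing by high DMSO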); details: ICB984 medulloblastoma cells, drug combinations, stronger effect = higher value
# [6] = growth inhibition, single agents and combos, LFS_MB_1R, cell-based, cisplatin or BGB combos, synergistic combos for chromothripsis tumors (AID 1671452); details: LFS_MB_1R medulloblastoma cells, stronger effect = higher value;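 further: cells exposed for 96 hours before readout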
# [7] = growth inhibition, single agents and combos, HTB85, cell-based, BGB or cisplatin IC20 combos, synergistic combos for chromothripsis tumors (AID 1671453); details: HTB85 osteosarcoma cells, drug combinations, stronger effect = higher value;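 further: cells exposed for 96 hours before readout; 0% = vehicle DMSO and 100% = high DMSO killing control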
# [8] = growth inhibition, single agents and combos, CRL2098, cell-based, BGB or cisplatin IC20 combos, synergistic combos for chromothripsis tumors (AID 1671454); details: CRL2098 osteosarcoma cells, drug combinations, stronger effect = higher value;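 further: cells exposed for 96 h before readout; 0% = vehicle DMSO and 100% = killing by high DMSO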
# [9] = growth inhibition, single agents and combos, HD-MB03, cell-based, BGB or cisplatin IC20 combos, synergistic combos for chromothripsis tumors (AID 1671455; in the data active means inhibition above about 83%;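 further: 0% = vehicle DMSO and 100% = high DMSO as cytotoxic control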); details: HD-MB03 medulloblastoma cells, stronger effect = higher value
# [10] = growth inhibition, single agents and combos, UWB1.289, cell-based, BGB or cisplatin combos, synergistic combos for chromothripsis tumors (AID 1671456); details: UWB1.289 ovarian carcinoma cells, stronger effect = higher value;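 further: cells exposed to compound for four days; 0% = vehicle DMSO and 100% = killing by high DMSO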
# [11] = growth inhibition, single agents and combos, LFS_MB_2R, cell-based, cisplatin combos, synergistic combos for chromothripsis tumors (AID 1671457); details: LFS_MB_2R medulloblastoma cells, stronger effect = higher value;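 further: cells exposed to compound for four days before readout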
# [12] = growth inhibition, MDA-MB-436, cell-based, BGB or cisplatin combos, synergistic combos for chromothripsis tumors (AID 1671458; call rule not given here;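 further: cells exposed for 96 hours; 0% = vehicle DMSO and 100% = killing by high DMSO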); details: MDA-MB-436 breast carcinoma growth inhibition, drug combinations, stronger effect = higher value
# [13] = UWB1.289_BRCA1 ovarian cancer growth, cell-based, BGB or cisplatin combinations (AID 1671459); details: UWB1.289 BRCA1 ovarian carcinoma, drug combinations, stronger effect = higher value
# [14] = drug combination toxicity in non-malignant astrocytes – cell-based, BGB or cisplatin IC20 combos, cytotoxicity control for chromothriptic childhood tumor combination screen (AID 1671460); details: Human astrocytes, viability inhibition, drug combinations, at 0.5 µM, stronger effect = higher value;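 further: cells exposed to compounds for 96 hours before viability readout; 0% = vehicle and 100% = killing control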
# [15] = BT084 cell growth, single and combined drugs, ICGC_MB145, cisplatin and BGB IC40 combos (AID 1671461); details: BT084 medulloblastoma cells, drug combinations, stronger effect = higher value;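 further: cells exposed to drugs for 96 hours; 0% = vehicle DMSO and 100% = high DMSO full killing control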
# [16] = RCMB18 cell growth, single agent and combined, cisplatin and BGB IC40 combos (AID 1671462); details: RCMB18 medulloblastoma cells, stronger effect = higher value;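 further: cells exposed to compound for four days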
# [17] = CRL1545 cell growth, single agent and combined, cisplatin and BGB IC20 combos (AID 1671464); details: CRL1545 osteosarcoma cells, stronger effect = higher value;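 further: cells exposed to compound for 96 hours before readout; 0% = vehicle DMSO and 100% = high DMSO killing control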
# [18] = compounds altering viability of human ES cells (AID 493140; call rule not given here;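 further: cells exposed to compounds for four days before counting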); details: human embryonic stem cell survival screen; stronger effect = higher value
# [19] = P. berghei load reduction in hepatocytes – cell-based, HepG2, luciferase luminescence, HepG2 viability, primary screen (AID 624349; in the data active means parasite load remaining mostly below about 12%, no sharp cut-off; inactive means mostly above about 10%;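 further: 100% = mean of DMSO negative control wells on the same plate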); details: P. berghei liver stage in HepG2, luciferase luminescence, concentration not given here; parasite load remaining: stronger effect = lower value; viability: measured here: HepG2 viability without parasites
# [20] = stronger effect = lower value, cell number ratio, induced over uninduced
# [21] = measured here: relative caspase fold change +Dox/-Dox
# [22] = measured here: total cells with miR-34 induction, stronger effect = lower value
# [23] = measured here: total cells without miR-34 induction
# [24] = MELAS cybrid survival, CellTiter-Glo 48 h, stronger effect = higher value
# [25] = Rieske KO mouse fibroblast survival, CellTiter-Glo 72 h
# [26] = measured here: combination with BGB IC40, at 0.05 µM
# [27] = measured here: with BGB IC20 combination, at 0.5 µM
# [28] = measured here: with cisplatin IC20 combination, at 0.5 µM
# [29] = measured here: combination with cisplatin, at 0.5 µM
# [30] = measured here: combination with cisplatin, at 5 µM
compound,measurement,setting,value
COc1ccccc1S(=O)(=O)Nc1ccc2c(c1)CN(C)C(=O)N2,fold change,[1]; [20],1.02 (inactive)
same,fold change,[1]; [21],0.364
same,cell count,[1]; [22],6410
same,cell count,[1]; [23],6310
same,z-score,[2]; [24],0.202 (inactive)
same,z-score,[2]; [25],-0.445
same,inhibition,"[3]; at 0.5 µM, stronger effect = higher value",-27% (inactive)
same,inhibition,"[3]; measured here: combination with BGB IC20, at 0.005 µM",-35.7%
same,inhibition,"[3]; measured here: combination with BGB IC40, at 0.005 µM",-46.6%
same,inhibition,[3]; [26],-41.2%
same,inhibition,"[3]; measured here: combination with cisplatin, at 0.5 µM, stronger effect = higher value",-73.8%
same,inhibition,"[3]; measured here: combination with cisplatin, at 5 µM, stronger effect = higher value",27.9%
same,inhibition,"[4]; BGB combo, at 5 µM",10.4%
same,inhibition,[4]; at 0.5 µM,-28.2% (inactive)
same,inhibition,"[4]; cisplatin combo, at 5 µM",19.3%
same,inhibition,[4]; [27],-28.2%
same,inhibition,[4]; [28],-25.5%
same,inhibition,"[4]; single agent, at 5 µM",26.1%
same,inhibition,"[5]; BGB IC20 combo, at 0.005 µM",0.625%
same,inhibition,"[5]; BGB IC40 combo, at 0.005 µM",-32.2%
same,inhibition,"[5]; BGB IC40 combo, at 0.05 µM",2.94%
same,inhibition,[5]; at 0.5 µM,-27.9% (inactive)
same,inhibition,"[5]; cisplatin combo, at 0.05 µM",-1.96%
same,inhibition,"[5]; cisplatin combo, at 0.5 µM",-28%
same,inhibition,"[5]; cisplatin combo, at 5 µM",-22.2%
same,inhibition,"[5]; measured here: 5 uM single agent, at 5 µM",-15.3%
same,inhibition,[6]; at 0.5 µM,-15.2% (inactive)
same,inhibition,[6]; [26],-24.6%
same,inhibition,[6]; [29],-10.4%
same,inhibition,[6]; [30],42.8%
same,inhibition,[7]; at 0.5 µM,-7.92% (inactive)
same,inhibition,"[7]; measured here: with BGB IC20, at 0.5 µM",9.14%
same,inhibition,"[7]; measured here: with BGB IC20, at 5 µM",38.2%
same,inhibition,"[7]; measured here: with cisplatin IC20, at 0.5 µM",-13.9%
same,inhibition,"[7]; measured here: with cisplatin IC20, at 5 µM",31.4%
same,inhibition,"[7]; single agent, at 5 µM",32.5%
same,inhibition,[8]; at 0.5 µM,-31.4% (inactive)
same,inhibition,"[8]; measured here: combination with BGB at IC20, at 0.5 µM",0.952%
same,inhibition,"[8]; measured here: combination with cisplatin at IC20, at 0.5 µM",-85.9%
same,inhibition,[9]; at 0.5 µM,-5.44% (inactive)
same,inhibition,"[9]; measured here: combo with BGB at IC20, at 0.5 µM",-9.22%
same,inhibition,"[9]; measured here: combo with cisplatin at IC20, at 0.5 µM",-6.26%
same,inhibition,[10]; at 0.5 µM,-14.3% (inactive)
same,inhibition,"[10]; measured here: inhibition with BGB combination, at 0.05 µM",-45%
same,inhibition,"[10]; measured here: inhibition with cisplatin combination, at 0.05 µM",-24.9%
same,inhibition,[11]; at 0.5 µM,-17.7% (inactive)
same,inhibition,[11]; [29],-4.41%
same,inhibition,[11]; [30],24.4%
same,inhibition,[12]; at 0.5 µM,-11.9% (inactive)
same,inhibition,"[12]; measured here: BGB combination, at 0.5 µM",-2.15%
same,inhibition,"[12]; measured here: BGB combination, at 5 µM",-5.52%
same,inhibition,"[12]; measured here: cisplatin combination, at 0.5 µM",-32.4%
same,inhibition,"[12]; measured here: cisplatin combination, at 5 µM",-10.1%
same,inhibition,"[13]; BGB combination, concentration series, at 5 µM",37.7%
same,inhibition,[13]; at 0.5 µM,-12% (inactive)
same,inhibition,"[13]; cisplatin combination, concentration series, at 5 µM",55.6%
same,inhibition,[14],9.7% (inactive)
same,inhibition,[14]; measured here: combo with BGB IC20,13.1%
same,inhibition,[14]; measured here: combo with cisplatin IC20,4.75%
same,inhibition,[15]; at 0.5 µM,-13.5% (inactive)
same,inhibition,"[15]; cisplatin combination, at 0.5 µM",-9.06%
same,inhibition,"[15]; cisplatin combination, at 5 µM",15.1%
same,inhibition,"[15]; measured here: BGB IC40 combination 0.05 uM, at 0.05 µM",-35.9%
same,inhibition,"[15]; single agent, at 5 µM",28.1%
same,inhibition,[16]; at 0.5 µM,-15.3% (inactive)
same,inhibition,"[16]; cisplatin combo, at 5 µM",7.58%
same,inhibition,"[16]; measured here: BGB IC40 combination, at 0.05 µM",-26.3%
same,inhibition,[16]; [29],-32.4%
same,inhibition,"[16]; single agent, at 5 µM",7.98%
same,inhibition,[17]; at 0.5 µM,-26.6% (inactive)
same,inhibition,[17]; [27],-39.9%
same,inhibition,[17]; [28],-21.9%
same,inhibition,"[17]; single agent, at 0.05 µM",-32%
same,inhibition,"[17]; single agent, at 5 µM",6.08%
Cc1cc(C(=O)NNCc2ccccc2)no1,survival,[18],3.33 (inactive)
same,parasite load remaining,[19],129% (inactive)
same,viability,[19],100%
same,fold change,[1]; [20],0.777 (inactive)
same,fold change,[1]; [21],1.27
same,cell count,[1]; [22],8090
same,cell count,[1]; [23],10400
same,z-score,[2]; [24],0.697 (inactive)
same,z-score,[2]; [25],0.109
CC(=O)O[C@]1(C(C)=O)CC[C@H]2[C@@H]3C=C(Cl)C4=CC(=O)C5CC5[C@]4(C)[C@H]3CC[C@@]21C (some centres not stated),survival,[18],12.6 (inactive)
same,parasite load remaining,[19],65.7% (inactive)
same,viability,[19],68.5%
same,fold change,[1]; [20],0.93 (inactive)
same,fold change,[1]; [21],0.98
same,cell count,[1]; [22],8920
same,cell count,[1]; [23],9590
same,z-score,[2]; [24],-0.145 (inactive)
same,z-score,[2]; [25],0.56
